# Source: PubChem BioAssay (NCI)
# The panel holds about 79,000 compounds, 15% with a hit somewhere; the sample as a whole holds those more often. Unmarked numbers belong to inactive results. Active and inactive are the calls of the source. No stated cut-off is given here; in the data, active means growth inhibition above about 70%; inactive means the rest.
# Tests used:
# [1] = NCI Yeast Anticancer Drug Screen. Data for the wt2 strain (AID 169);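 further: 0% = growth of vehicle-treated yeast cultures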; conditions: S. cerevisiae wt2 strain growth inhibition, stronger effect = higher value
# Summary of the method: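 Values express reduction in yeast growth under compound treatment, referenced to vehicle-treated cells.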
# [2] = NCI Yeast Anticancer Drug Screen. Data for the mlh1 strain (AID 171);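 further: 0% = growth of vehicle-treated control cultures of the same strain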; conditions: S. cerevisiae mlh1 strain growth inhibition, stronger effect = higher value
# Summary of the method: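 Steps: expose the defined-mutant yeast strain to compound; expose a parallel culture to vehicle; measure growth; express compound effect as inhibition relative to the vehicle culture.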
# [3] = NCI Yeast Anticancer Drug Screen. Data for the sgs1 strain (AID 173);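 further: 0% = growth of vehicle-only control cultures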; conditions: S. cerevisiae sgs1 mutant, stronger effect = higher value
# Summary of the method: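 Treat defined-mutant yeast with compound; measure growth; calculate inhibition relative to vehicle-treated cells.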
# [4] = NCI Yeast Anticancer Drug Screen. Data for the mlh1 rad18 strain (AID 175); conditions: S. cerevisiae mlh1 rad18 strain growth inhibition, stronger effect = higher value
# Summary of the method: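 Test agents were incubated with a yeast strain of defined genotype (DNA damage repair defect). Inhibition of growth was derived by comparison with vehicle-exposed cultures.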
# [5] = NCI Yeast Anticancer Drug Screen. Data for the rad18 strain (AID 177); conditions: S. cerevisiae rad18 mutant growth inhibition, stronger effect = higher value
# Summary of the method: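 A genetically defined yeast mutant impaired in DNA damage repair was treated with test compounds, then its growth was measured against cultures receiving vehicle alone.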
# [6] = NCI Yeast Anticancer Drug Screen. Data for the rad52 strain (AID 147);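 further: 0% = growth of vehicle-treated control cultures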; conditions: S. cerevisiae rad52 mutant growth inhibition, stronger effect = higher value
# Summary of the method: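 Screen used a yeast mutant impaired in DNA repair. After compound exposure, growth was measured. Values reflect inhibition compared with vehicle-treated cells.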
# [7] = NCI Yeast Anticancer Drug Screen. Data for the wt1 strain (AID 149);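 further: 0% = growth of vehicle-treated wt1 cultures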; conditions: S. cerevisiae wt1 strain (SPY 50644) growth inhibition, stronger effect = higher value
# Summary of the method: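 wt1 strain grown with compound or vehicle; inhibition taken from the growth difference.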
# [8] = NCI Yeast Anticancer Drug Screen. Data for the rad50EPP+ strain (AID 151);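 further: 0% = growth of vehicle-treated control cultures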; conditions: S. cerevisiae rad50 mutant strain, stronger effect = higher value
# Summary of the method: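 Exposing the rad50EPP+ strain to each compound, growth was compared with vehicle-only cultures to give inhibition.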
# [9] = NCI Yeast Anticancer Drug Screen. Data for the mgt1 strain (AID 153); conditions: S. cerevisiae mgt1 mutant growth inhibition, stronger effect = higher value
# Summary of the method: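 Genetically defined yeast (mgt1) treated with compound; inhibition of growth expressed against vehicle-treated controls.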
# [10] = NCI Yeast Anticancer Drug Screen. Data for the rad50 strain (AID 155);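 further: 0% = growth of vehicle-only cultures of the same strain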; conditions: S. cerevisiae rad50 strain growth inhibition, stronger effect = higher value
# Summary of the method: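 DNA repair mutant yeast, compound exposure, growth read-out; inhibition is taken relative to vehicle.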
# [11] = NCI Yeast Anticancer Drug Screen. Data for the mec2-1 strain (AID 157); conditions: S. cerevisiae mec2-1 strain, stronger effect = higher value
# Summary of the method: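 Readout is yeast growth inhibition, normalised to vehicle-treated controls, in the mec2-1 strain exposed to compound.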
# [12] = NCI Yeast Anticancer Drug Screen. Data for the rad14 strain (AID 159);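 further: 0% = growth of vehicle-treated control cultures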; conditions: S. cerevisiae rad14 strain growth inhibition, stronger effect = higher value
# Summary of the method: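 DNA repair-defective yeast, compound-exposed; % growth inhibition derived by comparison with vehicle-treated controls.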
# [13] = NCI Yeast Anticancer Drug Screen. Data for the sgs1 mgt1 strain (AID 161);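 further: 0% = growth of cultures given vehicle only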; conditions: S. cerevisiae sgs1 mgt1 strain, stronger effect = higher value
# Summary of the method: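 Compounds are added to genetically altered yeast, and growth is compared with cultures given vehicle alone to give percent inhibition.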
# [14] = NCI Yeast Anticancer Drug Screen. Data for the CLN2oe strain (AID 163);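 further: 0% = growth of vehicle-only control cultures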; conditions: S. cerevisiae CLN2oe strain, stronger effect = higher value
# Summary of the method: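 Values reflect how much compound exposure reduced yeast growth, referenced to vehicle-exposed cells. Assay organism is a strain with a defined genetic change affecting cell-cycle control.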
# [15] = NCI Yeast Anticancer Drug Screen. Data for the cln2 rad14 strain (AID 165);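 further: 0% = growth equal to vehicle treated cultures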; conditions: S. cerevisiae cln2 rad14 strain, stronger effect = higher value
# Summary of the method: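 Relative to vehicle controls, growth inhibition of compound-treated cln2 rad14 yeast was recorded.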
# [16] = NCI Yeast Anticancer Drug Screen. Data for the bub3 strain (AID 167); conditions: S. cerevisiae bub3 mutant strain, stronger effect = higher value
# Summary of the method: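 In this screen, a yeast mutant lacking normal mitotic checkpoint function is challenged with compound. Relative growth versus vehicle gives the inhibition value.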
# [17] = at 5.0 µM (retest, dose inferred, filed as 0.5)
# [18] = at 50.0 µM (retest, dose inferred, filed as 5.0)
structure (smiles),measurement,setting,value
CC1=NN(C(=O)CC(=O)NC(=O)/C=C\c2ccccc2)C(=O)C1N=Nc1ccc([N+](=O)[O-])cc1 (stereo unspecified),growth inhibition,[1]; at 1.2 µM,0%
same,growth inhibition,[1]; at 3.7 µM,7%
same,growth inhibition,[1]; at 11.0 µM,39%
same,growth inhibition,[1]; at 33.0 µM,64%
same,growth inhibition,[1]; at 100.0 µM,61%
same,growth inhibition,[2]; at 1.2 µM,0%
same,growth inhibition,[2]; at 3.7 µM,10%
same,growth inhibition,[2]; at 11.0 µM,37%
same,growth inhibition,[2]; at 33.0 µM,68%
same,growth inhibition,[2]; at 100.0 µM,69%
same,growth inhibition,[3]; at 1.2 µM,2%
same,growth inhibition,[3]; at 3.7 µM,16%
same,growth inhibition,[3]; at 11.0 µM,61%
same,growth inhibition,[3]; at 33.0 µM,77% (active)
same,growth inhibition,[3]; at 100.0 µM,74% (active)
same,growth inhibition,[4]; [17],-3%
same,growth inhibition,[4]; [18],65%
same,growth inhibition,[4]; at 50.0 µM,76.6% (active)
same,growth inhibition,[5]; at 1.2 µM,-8%
same,growth inhibition,[5]; at 3.7 µM,4%
same,growth inhibition,[5]; at 11.0 µM,77% (active)
same,growth inhibition,[5]; at 33.0 µM,83% (active)
same,growth inhibition,[5]; at 100.0 µM,82% (active)
N#CSCC1COc2ccccc2O1 (stereo unspecified),growth inhibition,[6]; at 1.2 µM,-43%
same,growth inhibition,[6]; at 3.7 µM,-47%
same,growth inhibition,[6]; at 11.0 µM,-26%
same,growth inhibition,[6]; at 33.0 µM,72% (active)
same,growth inhibition,[6]; at 100.0 µM,98% (active)
same,growth inhibition,[7]; at 1.2 µM,-49%
same,growth inhibition,[7]; at 3.7 µM,-49%
same,growth inhibition,[7]; at 11.0 µM,-28%
same,growth inhibition,[7]; at 33.0 µM,54%
same,growth inhibition,[7]; at 100.0 µM,97% (active)
same,growth inhibition,[8]; at 1.2 µM,-28%
same,growth inhibition,[8]; at 3.7 µM,-18%
same,growth inhibition,[8]; at 11.0 µM,-5%
same,growth inhibition,[8]; at 33.0 µM,83% (active)
same,growth inhibition,[8]; at 100.0 µM,97% (active)
same,growth inhibition,[9]; at 1.2 µM,-25%
same,growth inhibition,[9]; at 3.7 µM,-23%
same,growth inhibition,[9]; at 11.0 µM,-9%
same,growth inhibition,[9]; at 33.0 µM,68%
same,growth inhibition,[9]; at 100.0 µM,97% (active)
same,growth inhibition,[10]; at 1.2 µM,-1%
same,growth inhibition,[10]; at 3.7 µM,1%
same,growth inhibition,[10]; [17],-5%
same,growth inhibition,[10]; at 11.0 µM,8%
same,growth inhibition,[10]; at 33.0 µM,86% (active)
same,growth inhibition,[10]; [18],89% (active)
same,growth inhibition,[10]; at 50.0 µM,88.4% (active)
same,growth inhibition,[10]; at 100.0 µM,98% (active)
same,growth inhibition,[11]; at 1.2 µM,-21%
same,growth inhibition,[11]; at 3.7 µM,-33%
same,growth inhibition,[11]; [17],-27%
same,growth inhibition,[11]; at 11.0 µM,-5%
same,growth inhibition,[11]; at 33.0 µM,87% (active)
same,growth inhibition,[11]; [18],91% (active)
same,growth inhibition,[11]; at 50.0 µM,90.8% (active)
same,growth inhibition,[11]; at 100.0 µM,97% (active)
same,growth inhibition,[12]; at 1.2 µM,-20%
same,growth inhibition,[12]; at 3.7 µM,-12%
same,growth inhibition,[12]; at 11.0 µM,-16%
same,growth inhibition,[12]; at 33.0 µM,20%
same,growth inhibition,[12]; at 100.0 µM,98% (active)
same,growth inhibition,[13]; [17],-25%
same,growth inhibition,[13]; [18],26%
same,growth inhibition,[13]; at 50.0 µM,90.6% (active)
same,growth inhibition,[14]; at 1.2 µM,-11%
same,growth inhibition,[14]; at 3.7 µM,-14%
same,growth inhibition,[14]; at 11.0 µM,-14%
same,growth inhibition,[14]; at 33.0 µM,70% (active)
same,growth inhibition,[14]; at 100.0 µM,98% (active)
same,growth inhibition,[15]; [17],-6%
same,growth inhibition,[15]; [18],85% (active)
same,growth inhibition,[15]; at 50.0 µM,85.3% (active)
same,growth inhibition,[16]; at 1.2 µM,-33%
same,growth inhibition,[16]; at 3.7 µM,-11%
same,growth inhibition,[16]; [17],8%
same,growth inhibition,[16]; at 11.0 µM,-16%
same,growth inhibition,[16]; at 33.0 µM,87% (active)
same,growth inhibition,[16]; [18],94% (active)
same,growth inhibition,[16]; at 50.0 µM,90.9% (active)
same,growth inhibition,[16]; at 100.0 µM,98% (active)
same,growth inhibition,[1]; at 1.2 µM,-50%
same,growth inhibition,[1]; at 3.7 µM,-51%
same,growth inhibition,[1]; at 11.0 µM,-24%
same,growth inhibition,[1]; at 33.0 µM,58%
same,growth inhibition,[1]; at 100.0 µM,96% (active)
same,growth inhibition,[2]; at 1.2 µM,-51%
same,growth inhibition,[2]; at 3.7 µM,-37%
same,growth inhibition,[2]; at 11.0 µM,-27%
same,growth inhibition,[2]; at 33.0 µM,77% (active)
same,growth inhibition,[2]; at 100.0 µM,97% (active)
same,growth inhibition,[3]; at 1.2 µM,-46%
same,growth inhibition,[3]; at 3.7 µM,-42%
same,growth inhibition,[3]; at 11.0 µM,-8%
same,growth inhibition,[3]; at 33.0 µM,73% (active)
same,growth inhibition,[3]; at 100.0 µM,97% (active)
same,growth inhibition,[4]; [17],5%
same,growth inhibition,[4]; [18],94% (active)
same,growth inhibition,[4]; at 50.0 µM,88.2% (active)
same,growth inhibition,[5]; at 1.2 µM,-21%
same,growth inhibition,[5]; at 3.7 µM,-22%
same,growth inhibition,[5]; at 11.0 µM,17%
same,growth inhibition,[5]; at 33.0 µM,91% (active)
same,growth inhibition,[5]; at 100.0 µM,98% (active)
